# IEC-6 tox = cytotoxicity in IEC-6 intestinal epithelial cells, primary screen, cytotoxicity control for KLF5 inhibitor project, cell-based, luminescence; IEC-6 cytotoxicity, luminescence viability; inhibition, % at 5 µM; 290,000 compounds, 0.78% hits; AID 1825, 2009;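 note: 0% = plate median of test compound wells and 100% = cytotoxic reference compound wells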
# Ba/F3 V617F tox = reduced viability of JAK2V617F-dependent Ba/F3 cells, primary screen, JAK2V617F inhibitor project, cell-based, Ba/F3 EpoR-JAK2V617F, luminescence; ATP luminescence; inhibition, % at 5.6 µM; 220,000 compounds, 1.1% hits;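 active = inhibition above the campaign mean plus 3 SD over all tested compounds, cut at about 24% in these data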;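 note: cytokine-independent growth of Ba/F3 cells driven by EpoR plus mutant JAK2; 0% = DMSO-treated cells and 100% = JAK inhibitor I control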
# BaF3 parental = parental Ba/F3 cell viability inhibition, counter-screen for JAK2V617F inhibitor project, murine pro-B, CellTiter-Glo luminescence; AID 1486, 2009; CellTiter-Glo ATP luminescence; 220,000 compounds, 1.1% hits; inhibition, % at 5.6 µM;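 active = inhibition above a per-campaign cutoff, the mean inhibition of all tested compounds plus 3 SD, cut at about 27% in these data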;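 note: 0% = DMSO wells and 100% = JAK Inhibitor I control wells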
# APP 5UTR inh = inhibitors of APP translation via 5'UTR reporter, primary screen, APP 5'UTR luciferase, SH-SY5Y cells | inhibition, % at 2 µM | 190,000 compounds, 0.82% hits | SH-SY5Y APP 5'UTR-luciferase reporter, luminescence;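 active = inhibition above a set limit, derived from the sample mean plus 3 SD, cut at about 45% in these data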
# KLF5 inhibitor = KLF5 expression inhibitors, primary screen, DLD-1 cells, luminescence | DLD-1 KLF5 promoter-luciferase reporter | inhibition, % at 5 µM | 290,000 compounds, 0.23% hits | AID 1700, 2009;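 active = inhibition above a per-plate limit of that plate's mean compound inhibition plus 3 SD, cut at about 60% in these data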;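 note: 0% = DMSO wells and 100% = LY294002 at 200 µM; higher means less KLF5 promoter-driven luciferase light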
# IEC-6 cytotox cf = cytotoxic compounds in IEC-6 epithelial cells, confirmation, cytotoxicity control, cell-based, luminescence; shares compounds with IEC-6 tox; IEC-6 rat intestinal epithelial viability; inhibition, % at 5 µM; 1,900 compounds, 63% hits; AID 1907, 2009;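 note: 0% = vehicle and 100% = reference cytotoxic drug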
# * hit, by the source's call; x = no result shown. Most compounds without a hit are left out; they make up all but 1.9% or so of the library. Cut-off read from the data, not from the text of the source, unless noted: active = inhibition above about 22%; inactive = the rest.
SMILES,IEC-6 tox,Ba/F3 V617F tox,BaF3 parental,APP 5UTR inh,KLF5 inhibitor,IEC-6 cytotox cf
COc1cc2c(cc1OC)C(C)N(C(=O)c1cc(Cl)nc(Cl)c1)CC2 (stereo unspecified),39*,x,x,x,43,12
C=CCSc1nsc(NC(=O)Nc2ccc(F)cc2)n1,32*,x,x,x,-13,48*
Oc1ccccc1/C=N/Nc1nccnc1Cl,1,10,8,42,-58,x
COc1ccc(S(=O)(=O)N2CCSC2c2ccc(N)cc2)cc1 (stereo unspecified),5,3,2,0,-5,x
COc1ccc(NC(=O)c2cccnc2)c([N+](=O)[O-])c1,46*,66*,60*,21,18,30*
CN(C(=O)CSc1nc2ccccc2s1)c1c(N)n(Cc2ccccc2)c(=O)[nH]c1=O,5,-5,2,-28,-2,x
COc1cccc(C(C(=O)NCC2CCCO2)N(C(=O)Cn2nnc3ccccc32)c2ccc(NC(C)=O)cc2)c1OC (stereo unspecified),2,x,x,x,-7,x
Nc1nc(N2CCN(c3ccccn3)CC2)nc2ccccc12,-1,x,x,x,-106,x
COc1ccccc1NC(=O)N1CCC(c2nc3cc(C)c(C)cc3[nH]2)CC1,82*,83*,81*,58*,47,59*
C=CCNC(=O)C(=O)Nc1cc2c3c(c1)CCC(=O)N3CCC2,4,x,x,x,-24,x
O=[N+]([O-])c1ccc(N=NN(CCO)CCO)cc1,-3,-3,4,-13,-13,x
CCOC(=O)c1[nH]c(C)c(C(=O)c2ccc(C)cc2)c1C,82*,78*,77*,95*,16,62*
CCOc1ccc(Nc2c3ccccc3nc3ccccc23)cc1,72*,76*,68*,x,40,44*
CC(=O)NC1=NN(C(C)=O)C(C)(c2ccccc2)S1 (stereo unspecified),64*,67*,61*,49*,44,45*
Clc1ccc2nc(COc3ccccc3)[nH]c2c1,27*,x,x,x,-116,12
Cc1ccc(S(=O)(=O)NC2(C(F)(F)F)C(=O)Nc3c2c(=O)[nH]c(=O)n3-c2ccccc2)cc1 (stereo unspecified),10,3,3,-2,-9,x
COc1ccc(-c2oc3cccnc3c2C#CCO)cc1,29*,x,x,x,-17,16
C#CC(=O)N(c1cc(OC)ccc1OC)C(C(=O)NC1CCCC1)c1cccs1 (stereo unspecified),101*,102*,104*,11,32,95*
Cc1cc(NCCCn2ccnc2)n2ncc(-c3ccc(Cl)cc3)c2n1,33*,4,12,-253,-117,27*
O=C(Cc1ccccc1)Nc1scc(-c2ccccc2)c1C(=O)N1CCOCC1,-3,4,9,4,18,x
C(=C\c1nnc2c3ccccc3ncn12)/c1ccccc1,60*,82*,69*,72*,1,20
CCOC(=O)c1c(CSC(=N)N)n(C)c2cc(Br)c(OC(C)=O)cc12,24*,-1,-4,x,-14,12
O=C(Cc1ccc(-c2ccccc2)cc1)NCc1cccnc1,25*,18,20,-40,-1,25*
CCN(CC)c1ccc2cc(C(C)=O)c(=O)oc2c1,2,-2,5,-17,-7,x
CO/N=C(\C(=O)O)c1csc(NN=C(C)C)n1,6,6,12,6,-5,x
SMILES,IEC-6 tox,Ba/F3 V617F tox,BaF3 parental,APP 5UTR inh,KLF5 inhibitor,IEC-6 cytotox cf
Fc1ccc2c(c1)C1C=CCC1C(c1cc3c(cc1Br)OCO3)N2 (stereo unspecified),1,1,6,-13,-9,x
COCCn1c(SCC(=O)Nc2ccccc2OC)nnc1-c1ccco1,-6,x,x,x,6,x
COc1ccc(NC(=O)Cn2ncc(Cl)c(Cl)c2=O)cc1S(=O)(=O)N1CCOCC1,41*,-4,-6,-4,12,7
O=C(O)c1ccc(S(=O)(=O)c2ccc3c(c2)C(=O)N(NC(=O)c2cccnc2)C3=O)cc1,3,2,-3,x,-6,x
CC(C)N1CCN(C(=O)c2ccc(OC3CCN(CCc4ccccc4)CC3)cc2)CC1,13,x,x,x,-29,x
COc1ccc(CCNc2ncnc3sc(C)cc23)cc1OC,27*,x,x,x,-38,27*
Cc1cc(/C=N/n2cnnc2)c(C)n1-c1ccc(Cl)cc1,7,6,5,-3,-2,x

# Assay outcomes from PubChem.
